# Source: PubChem (National Center for Advancing Translational Sciences (NCATS))
# An excerpt weighted towards active compounds, which were near 3.6% of everything screened.
# MmCpn inh: blocks the Methanococcus maripaludis chaperonin Mm-Cpn; purified Mm-Cpn ATPase, ADP Transcreener TR-FRET; Potency, µM (doses to about 76.9 µM), inactives show top-dose activity, negative = inhibition, actives largely listed as inhibitors; 0.031% of 330,000 active; also: % is scaled to controls: 0 for no effect and ±100 for the full control effect; nearly all actives have a fitted effect of over 80% in size
#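 Quantitative HTS used 25 nM Mm-CPN and 10 uM ATP in magnesium/KCl Tris buffer, pH 7.4, with 1 mM DTT. Hydrolysis ran 30 min at 37°C; ADP was read by HTRF.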
# aSyn yeast inh: alpha-synuclein toxicity inhibition in yeast; Potency, µM (series often up to 46.1 µM), for inactives: at the highest dose growth rescue (activation), usual class: activators; Yeast expressing alpha-synuclein, growth rescue, BacTiter-Glo, 24 h; 0.14% of 370,000 active; also: % of control where 0% means no effect; nearly all actives have a fitted effect of over 65% in size
#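 Readout is rescue of growth in alpha-synuclein-expressing yeast, so inhibitors of toxicity appear as activators. Growth after 24 hr at 30 deg C in galactose medium is quantified by luminescence.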
# TDP-43 yeast inh: inhibitors of TDP-43 toxicity in yeast | TDP-43 expressing yeast growth rescue, BacTiter-Glo, 24 h | 1.8% of 410,000 active | Potency, µM (doses to about 46.1 µM), for inactives: top-dose growth rescue (activation), hits mostly activators | AID 652104; also: % of control where 0% means no effect; nearly all actives have a fitted effect of over 50% in size
#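 Growth rescue of TDP-43-toxic yeast measured as ATP luminescence (BacTiter-Glo). Cells grown to mid-log in raffinose, induced in galactose at OD600=0.02, exposed to compound 24 hr at 30 deg C.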
# FUS yeast rescue: suppressors of FUS proteinopathy in yeast. S. cerevisiae FUS-expressing, growth rescue, OD600, 24 h. Potency, µM (top dose mostly 76.6 µM), actives largely listed as activators. 0.24% of 390,000 active;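 also: plate controls were DMSO vehicle for no effect and reference control for full effect; nearly all actives have a fitted effect of over 55% in size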
#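 FUS-expressing yeast, raffinose-pregrown, induced in 2% galactose minimal medium at OD 0.005; compounds in a dilution series, 24hr at 30C. Growth restoration read as absorbance at 600 nm. CP55940 positive control, DMSO negative.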
# Abeta yeast res: restores growth of yeast expressing A-beta42 peptide. yeast expressing A-beta42, growth rescue, OD600, 48 h; response scale: 0% DMSO, 100% iron-clioquinol control. Potency, µM (titrated, usually from 46.1 µM), usual class: activators. 0.063% of 410,000 active; also: nearly all actives have a fitted effect of over 55% in size
#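 Yeast A-beta toxicity model in growth medium with pinned compounds, 48 h at 30 C; growth read as absorbance at 600 nm. Normalized to FeCl3/clioquinol equimolar mix (positive) and DMSO (negative).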
# ClpP mod: qHTS Assay for Activators of ClpP. purified B. subtilis ClpP, FRET peptide cleavage, 20 min. Potency, µM (top dose mostly 57.5 µM), without a hit: top-dose activity change, negative = active. ATP-dependent Clp protease proteolytic subunit (Bacillus subtilis (strain 168)), P80244. 1.9% of 340,000 active; active = well fitted falling curve with a large enough effect; inconclusive = small, poorly fitted or top-dose-only effect; inactive = no such curve, though single readings can be large or run the other way; also: the source files actives as falling curves though it sought activators and does not explain the sign; nearly all actives have a fitted effect of over 65% in size
# Target sequence (P80244 whole entry, looked up): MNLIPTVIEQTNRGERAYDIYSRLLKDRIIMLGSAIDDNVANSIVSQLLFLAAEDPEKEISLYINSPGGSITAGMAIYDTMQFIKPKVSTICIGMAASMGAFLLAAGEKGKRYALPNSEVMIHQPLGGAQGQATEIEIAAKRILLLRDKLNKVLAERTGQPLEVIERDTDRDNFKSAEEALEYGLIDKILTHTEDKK
#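 ClpP 10 microg/mL final, pH 8 Tris/KCl buffer with BSA, glycerol, Tween-20; compound pinned in; FRET-FV substrate; RT 20 min; Ex320/Em430; ΔFRET vs ADEP 5.8 microM, DMSO, no enzyme.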
# * hit, by the source's call; i = inactive; ? = inconclusive; · = no result given; [ ] = remark or other dose. Unless noted, calls follow the shape of the dose curve; as a rule, active = well fitted curve in the direction sought with a large enough effect; inconclusive = small, poorly fitted or top-dose-only effect, or another doubt; inactive = no such curve, though single readings can be large; an effect the other way counts as inactive or inconclusive. Potency is read from the fitted curve at half-maximal effect.
SMILES,MmCpn inh,aSyn yeast inh,TDP-43 yeast inh,FUS yeast rescue,Abeta yeast res,ClpP mod
C=C1C=C(C(F)F)n2ncc(C(=O)NCc3ccccc3)c2N1,·,-0.1%,·,·,·,-1.2%
O=C(O)CN(c1ccccn1)S(=O)(=O)c1ccccc1,1.1%,-1.5%,-6.5%,i,i,28.2µM*
COc1ccc(N2C(=O)CCC(C(=O)N3CCCCC3)C2c2ccc(F)cc2)cc1 (stereo not given),0.6%,0.0%,-7.8%,i,i,12.6µM*
Cc1cc(OCC(=O)N(Cc2ccco2)C2CCS(=O)(=O)C2)cc(C)c1Cl (stereo not given),-0.9%,7.8%,17.0%,i,i,28.2µM*
Cc1ccc(NC(=O)CN2C(=O)C(C)(C)c3cc(S(=O)(=O)N4CCCCC4)ccc32)c(Br)c1,·,·,1.8%,i,i,0.0%
CCOC(=O)CCc1c(C)c2ccc(O)cc2oc1=O,-8.1%,6.1%,21.3%,i,i,?
COc1ccc(C2Nc3ccccc3-c3cc(C)nn32)cc1OC (stereo not given),·,·,24.2%,i,i,14.1µM*
CCOc1ccc(N2C(=O)CC(N3CCN(c4ccc(Cl)cc4)CC3)C2=O)cc1 (stereo not given),0.8%,-15.3%,14.1µM*,i,i,1.3%
CC1CCN2c3cc(Cl)ccc3CC3(C(=O)OC(C)(C)OC3=O)C2C1 (stereo not given),·,2.5%,·,·,·,-1.5%
CC(=O)Nc1ccc(-c2ccnc3c2CC(C(=O)Nc2ccc4c(c2)OCO4)O3)cc1 (stereo not given),·,-5.9%,10.7%,?,i,-9.0%
Cc1ccccc1NC(=O)CCCSc1nc2ccccc2s1,-0.4%,6.4%,12.6µM*,·,i,1.8%
CCCc1cnc2c(c1SCC(=O)N(C)c1ccccc1)c(=O)n(C)c(=O)n2C,·,·,-8.9%,i,i,-0.3%
Cc1ccccc1-c1nc(C#N)c(N2CCC(C)CC2)o1,-5.1%,-11.1%,5.3%,i,i,3.5%
COc1cccc(CN(C(=O)c2ccco2)C2CCS(=O)(=O)C2)c1 (stereo not given),2.3%,-3.6%,12.7%,i,i,-3.0%
Cc1c(C(=O)Nc2cccc(-c3nc4ccccc4s3)c2)oc2ccccc12,·,·,1.6%,i,i,22.4µM*
CCC(=O)N/C(N)=N/c1nc2ccccc2o1,-6.4%,-19.7%,29.4%,i,i,-1.1%
O=C(CSc1nc2ccccc2c(=O)[nH]1)NC1CCCCC1,·,·,·,i,·,·
CCc1ccc(C(=O)c2cn(CC(=O)NCCc3ccc(OC)c(OC)c3)c3nc(C)ccc3c2=O)cc1,·,·,12.4%,?,i,-1.0%
Clc1ccccc1C1=Nn2c(nnc2-c2ccncc2)SC1,2.2%,10.1%,11.2µM*,i,i,-2.8%
Cc1ccccc1C(=O)NC1CCCCN(Cc2cccc(Cl)c2)C1=O (stereo not given),·,·,·,i,·,·
Cc1cc(C)c(C(=O)Nc2ccccc2)c(SCC(=O)Nc2ccc(Br)cc2C)n1,·,·,26.3%,i,i,1.8%
Cc1ccc(SCc2nc(N)nc(Nc3ccccc3C)n2)c(C)c1,1.9%,8.0%,?,i,?,1.4%
CC1CCN(C(=O)CSc2ccc(-c3ccc(F)cc3)nn2)CC1,-1.1%,12.5%,?,·,i,31.6µM*
O=c1oc2ccccc2cc1-c1nc2c(s1)CCCC2,0.9%,1.5%,-1.6%,i,i,35.5µM*
CCCCc1ccc(NS(=O)(=O)c2ccc(N3CCCCS3(=O)=O)cc2)cc1,·,·,0.0%[9.22 µM],i,i,0.1%
SMILES,MmCpn inh,aSyn yeast inh,TDP-43 yeast inh,FUS yeast rescue,Abeta yeast res,ClpP mod
O=S(Cc1ccc(Br)cc1)Cc1nnc(SCc2c(F)cccc2Cl)n1-c1ccccc1 (stereo not given),-2.7%,9.5%,14.3%,·,i,31.6µM*
O=C(NCC1CCCO1)c1ccccc1NS(=O)(=O)c1cccc([N+](=O)[O-])c1 (stereo not given),0.0%,?,7.5%,i,i,-0.7%
Cc1cc(NC(=O)COC(=O)c2ccc(Cl)cc2)no1,·,3.5%,18.1%,i,i,1.9%
Cc1cccc(C)c1OCC(=O)N[C@@H](Cc1ccccc1)[C@@H](O)C[C@H](Cc1ccccc1)NC(=O)[C@H](C(C)C)N1CCCNC1=O,·,2.4%,·,31.6µM*,·,1.1%
O=C1[C@H](Cc2ccccc2)NC/C=C\C[C@H](c2ccco2)N1Cc1ccccc1,·,·,·,·,·,-2.9%
CCOC(=O)C(C)NC(=O)c1c2c(nc3ccccc13)C(=O)N(C1CCCCC1)C2 (stereo not given),·,·,10.8%,i,i,-28.4%
CCCCn1nnnc1C(c1ccccc1)N1CCN(c2ncccn2)CC1 (stereo not given),·,7.4%,28.2%,i,i,-8.0%
COc1cc2c(cc1NCc1ccccn1)oc1ccccc12,-2.4%,7.9%,-8.3%,i,i,28.2µM*
CCOC(=O)C1=C(C)N=c2s/c(=C\c3ccc(OCC(=O)O)cc3)c(=O)n2C1c1ccccc1 (stereo not given),-0.1%,0.0%,-3.4%,?,i,0.9%
Cn1c(SCC(=O)Nc2ccccc2-c2ccccc2)nnc1-c1ccccc1,·,·,·,i,·,·
O=C(c1cc2ccc3cccnc3c2[nH]1)N1CCN(c2cccc(Cl)c2)CC1,·,·,12.6µM*,?,i,-6.8%
O=[N+]([O-])c1ccc(NC(=S)N2CCN(c3ccc(F)cc3)CC2)cc1,0.3%,3.9%,1.5%,·,i,17.8µM*
CSc1ccccc1NC(=O)N1CCCC(C(=O)c2ccc3c(c2)OCO3)C1 (stereo not given),0.8%,-4.2%,15.8µM*,i,i,·
O=C(Cn1ccc2ccccc2c1=O)NCCC(=O)Nc1cccc(Cl)c1,-1.6%,-1.5%,-12.8%,?,i,17.8µM*
Cc1cc(C)nc(Nc2cccc(C(F)(F)F)c2)n1,-1.1%,-13.0%,?,i,i,1.5%
Cc1ccc2c(c1)-c1c(cnc3cc(-c4ccc(F)cc4)nn13)CO2,·,·,20.0%,i,i,-1.3%
CCOC(=O)Cn1cc(CN2C(C(=O)OC)CN(CCO)CCS2(=O)=O)nn1 (stereo not given),·,·,·,i,·,·
N#Cc1nc(-c2ccc(Cl)cc2)oc1NCc1cccc2c1OCO2,·,0.1%,-7.9%,i,i,11.2µM*
Cc1ccc(C(=O)c2cnc3ccccc3c2-c2ccccc2)cc1,2.7%,-9.3%,?,i,i,1.0%
COc1ccc(OC)c(/C=C2\C=Cc3ccccc32)c1,·,0.3%,·,·,·,-16.2%
c1ccc2oc(-c3ccc4nc[nH]c4c3)nc2c1,1.2%,4.2%,-4.8%,i,i,25.1µM*
Nc1nc(=S)[nH]c(N)c1N,·,3.6%,·,·,·,2.7%
O=C(/C=C/c1ccc(O)c(O)c1)OC(Cc1ccc(O)c(O)c1)C(=O)O (stereo not given),-2.9%,1.6%,-4.0%,i,i,-11.1%
Cc1sc2ncnc(-n3cnc4ccccc43)c2c1C,-0.9%,4.3%,16.5%,i,i,28.2µM*
COc1cccc(NC(=O)c2oc3ccccc3c2NC(=O)C23CC4CC(CC(C4)C2)C3)c1,·,·,7.3%,i,i,?
